Measurements from ChEMBL document CHEMBL4888484, “Replenishing the malaria drug discovery pipeline: Screening and hit evaluation of the MMV Hit Generation Library 1 (HGL1) against asexual blood stage Plasmodium falciparum ,using a nano luciferase reporter read-out” (2022).
Out of some 4,800 compounds screened, about 420 (8.8%) showed an effect of 50% or more. The full list was thinned out, with strong results kept by preference.

These compounds were tested on Plasmodium falciparum (assay: Confirmatory screen in NF54 nanoGlo assay, in single point, at 2uM, 72h). Settings: timepoint 72 hour.
Format: functional, Erythrocyte

Row | SMILES | % Inhibition [%]
1 | COc1ccc(C(=O)Nc2ccc3c(c2)C(=O)Nc2cccnc2O3)cc1OC | 46
2 | Cn1ccc(NC(=O)c2n[nH]c3ccccc23)n1 | -12
3 | NC[C@H]1CN(CCc2cccc(Cl)c2)C(=O)O1 | -8
4 | Cn1nc(C(=O)Nc2nnc[nH]2)ccc1=O | 4
5 | Cc1cc(S(=O)(=O)NC[C@H]2CCCCN2)sc1C | -9
6 | Cc1ccc(O)c(CNCC2(c3ccccc3Cl)CCOCC2)n1 | 99
7 | CCCc1cc(-c2nc(-c3ccc(-n4nc(C)cc4N)cc3)no2)n(C)n1 | 48
8 | COc1ccc2ccccc2c1C(=O)Nc1ccc(N2CCN(C)CC2)c(Cl)c1 | 5
9 | CC(C)c1ccc(-c2nn3c(C4CCN(S(C)(=O)=O)CC4)nnc3s2)cc1 | -20
10 | O=C(c1ccc2c(c1)OCCCO2)N1CCCCC1 | -3
11 | Cc1nc2ccnn2cc1C(=O)Nc1ccc(CCC(C)C)cn1 | -5
12 | Cc1cc(NC(=O)c2cccc(S(=O)(=O)NC3CC3)c2)no1 | -8
13 | CN(C(=O)c1ccc(OCC(F)(F)F)nc1)C1(C#N)CCC1 | 2
14 | Cc1nc(N2CCC(c3nc(-c4ccccc4)no3)CC2)c2c(C)noc2n1 | 54
15 | CCC1CN(CCCN2C(=O)CNC2=O)CCC1c1ccccc1 (configuration not stated) | 0
16 | N[C@H]1COc2ccc(Br)cc2C1=O | -3
17 | C[C@H]1CCC[C@@H](NCCc2ccccc2)CCC/C=C/c2cc(O)cc(O)c2C(=O)O1 | 77
18 | CN(Cc1ccccc1)c1nc2ncn(CC(=O)NC3CCCCC3)c(=O)c2s1 | -17
19 | COc1ccc(S(=O)(=O)Nc2c(C)nc3ncnn3c2O)cc1 | -18
20 | Cc1ccccc1CNC(=O)[C@H]1CCCN(c2nc3ccccc3[nH]c2=O)C1 | -1
21 | COc1cccc(C(=O)C[n+]2cc(-c3ccc(Br)cc3)n(C)c2N)c1 | -3
22 | CC(CNC(=O)NCC(O)C1CC1)c1ccc(F)c(F)c1 (configuration not stated) | 3
23 | COc1nccnc1N(C(C)=O)S(=O)(=O)c1ccc(NC(C)=O)cc1 | -13
24 | NC(=O)c1ccc(C(F)(F)F)n(C[C@H](O)c2cc(Cl)ccc2Cl)c1=O | 63
25 | Cc1csc(NC(=O)[C@]2(C)Oc3ccccc3NC2=O)n1 | 0

Row | SMILES | % Inhibition [%]
26 | C#CCCCCC(=O)Nc1ncccc1Cl | -2
27 | Cc1nn(Cc2ccccc2)c2c1C(c1cccc(Cl)c1Cl)c1c(C)nn(Cc3ccccc3)c1O2 | 9
28 | O=C(Nc1ncc(CCO)s1)[C@@H]1CCCN1C(=O)Cc1cccs1 | 0
29 | CC1(C)CC[C@H](NC(=O)CCNc2ncccn2)c2ccccc21 | -8
30 | CC(C)CC(=O)Nc1ccc2c(c1)C(N1CCC(C)CC1)=Nc1ccccc1O2 | 0
31 | CCc1ccc(-c2cc3n(n2)C[C@@](C)(C(=O)NC2CCCCC2)N(c2cc(C)cc(C)c2)C3=O)cc1 | 74
32 | COc1ccc(-c2cc3n(n2)C[C@@](C)(C(=O)NCc2ccccc2)N(Cc2ccc4c(c2)OCO4)C3=O)cc1 | 63
33 | Cn1nc(C(F)(F)F)cc1B1OC(C)(C)C(C)(C)O1 | 4
34 | Cc1nnc(NC(=O)c2cc(N3CCCC3)ncn2)s1 | 14
35 | O=c1cc(N2CCN(C3CCCC3)CC2)cnn1Cc1ccccc1 | -13
36 | COc1ccc(CCNC(=O)c2cc3n(n2)CCN(Cc2cccc(F)c2)C3=O)cc1OC | 17
37 | CC(NC(=O)N[C@@H]1C=C[C@H](CO)C1)c1ccncc1F (some centres not stated) | 2
38 | Cc1ccc[n+](Cc2ccc3ccccc3n2)c1 | 53
39 | CN(C)CCCNCc1ccc(Cl)cc1Cl | -3
40 | CCn1c(=O)c(N2CCC[C@H](C(=O)NCc3ccccc3OC)C2)nc2cccnc21 | -7
41 | CCc1ccc(NC(=O)[C@H](C)N2CCC(NS(=O)(=O)c3cccs3)CC2)cc1 | 70
42 | CC(C)C(=O)NCC(=O)Nc1ccc(C(F)(F)F)cc1 | -15
43 | CCOC(=O)c1nc(-c2cccnc2)cs1 | -12
44 | Cc1ccc(CNC(=O)c2csnn2)n1C | -1
45 | O=C(Nc1ccc(N2CCC(N3CCCCC3)CC2)cc1C(=O)O)c1ccccc1Cl | 4
46 | CCc1ccccc1NC(=O)c1sccc1S(=O)(=O)N1CCc2ccccc2C1 | 2
47 | O=S(=O)(c1ccc(F)cc1)n1ccc(-c2cccc(OCc3ccc(Cl)cc3Cl)c2)n1 | -4
48 | Cn1cc(CNC(=O)NCC2(Cc3ccccc3)CCC2)cn1 | -4
49 | CC(=O)N(Cc1ccccc1OCc1c(Cl)cccc1Cl)c1ccc2oc(-c3ccccc3)nc2c1 | -13
50 | COC(=O)c1[nH]c(C)cc1NC(=O)C1=CCCCCC1 | -2

Row | SMILES | % Inhibition [%]
51 | CCS(=O)(=O)Nc1cc2c(C(C)=O)c(C)oc2cc1C | 4
52 | CCC(C(=O)Nc1ccc2c(c1)CN(CCc1ccc(OC)c(OC)c1)C(=O)C(C)O2)c1ccccc1 (configuration not stated) | 94
53 | CC1=CC(=[N+](CCO)CCO)C=C/C1=C(\c1ccc(N(CCO)CCO)cc1C)c1ccccc1Cl | 91
54 | Cc1ccc(C(=O)Nc2ccc(N3CCN(c4c(F)c(F)c(F)c(F)c4F)CC3)cc2)c(Cl)c1 | 10
55 | Cc1cc(N(CCO)C2CC2)nc(C2CC2)n1 | -8
56 | COc1c2c(cc3c1[C@@H](C#CCOc1ccccc1)[N+](C)(C)CC3)OCO2 | 75
57 | Cc1ccccc1[C@H]1CCN(c2ccc(NC(=O)c3ccc(F)cc3)c(C(=O)O)c2)C1 | -11
58 | COc1ccnc(N2CCc3nn(C(C)C)c(=O)cc3C2)n1 | -4
59 | CC(=O)c1cccc(S(=O)(=O)N2CCN(C(=O)c3ccc4c(c3)CCC4)CC2)c1 | 2
60 | O=C(CCn1nc(-c2cccc(Cl)c2)ccc1=O)NCc1ccc(F)cc1F | -2
61 | Cc1cccc(C)c1NC(=O)C1CCN(S(=O)(=O)c2c(C)nn(-c3ccccc3)c2C)CC1 | -6
62 | C=CCOC(=S)NC(=O)Cc1ccccc1Cl | 7
63 | Cc1cccc(NC(=O)[C@@H](C#N)C(=O)C2CCC2)c1 | 0
64 | O=S1(=O)NC(c2ccccc2)(c2ccccc2)c2ccccc21 | 1
65 | O=C(C[C@@H]1C=CCC1)Nc1nc(-c2ccc(Cl)cc2)cs1 | 2
66 | N[C@@H](CO)c1cccc(Br)c1 | 7
67 | CC[C@@H](CO)NCc1cccc(OC)c1OCC(=O)NC(C)(C)C | -8
68 | CCc1nc2c(C(=O)N3CCOc4c(C)cc(C)cc43)ccnc2[nH]1 | 72
69 | COc1cc(C)cc(C)c1S(=O)(=O)N(C)Cc1nnc[nH]1 | 4
70 | Cc1ccc(NS(=O)(=O)c2ccc(NC(=O)Cc3ccccc3)cc2)cc1C | 2
71 | CNc1nc(NCc2ccccc2)nc2ccccc12 | 78
72 | CCc1ccc(CN2CCC[C@H](c3ncc[nH]3)C2)nc1 | 52
73 | Cc1ccccc1Nc1c(-c2c[nH]c3ccccc23)nc2ncccn12 | 1
74 | O=C(NCc1cccnc1Oc1ccccc1)c1cccnc1 | 5
75 | CC(C)(C)n1nc2nc(NCCN3CCCCC3)nc(-c3ccc(F)c(Cl)c3)c2c1N | 62

Row | SMILES | % Inhibition [%]
76 | Cc1cc(-c2csc(CN3C(=O)CNC3=O)n2)cc(C)c1F | -4
77 | CC(C)c1ccc(-c2n[nH]nc2C(=O)c2ccccc2N)cc1 | -1
78 | CCN1C(=O)[C@@]2(CC(=O)Nc3c2c(C)nn3-c2ncnc3nc[nH]c23)c2cc(C)ccc21 | 2
79 | COc1cc(Cl)c(C)cc1NC(=O)c1cc(=O)n(-c2ccc(C)cc2)[nH]1 | -8
80 | Cc1c(-c2nn(-c3ccccc3)c(-c3cnn(C)c3C)c2Cl)cnn1C | -4
81 | CC1NC2(C(=O)N(Cc3ccc(F)cc3)c3ccccc32)C2C(=O)N(c3cccc4ccccc34)C(=O)C12 (configuration not stated) | 4
82 | Cc1sc2nc(-c3ccccn3)nc(NCC(=O)N3CCC(O)CC3)c2c1-c1ccccc1 | 23
83 | Cc1ccc(C(=O)Nc2cc3c4c(c2)C2CCCC2CN4CC2CCCC32)cc1 (configuration not stated) | 60
84 | CC(=O)N(CC[C@]1(Cc2ccccc2Cl)CCOC(C)(C)C1)Cc1ccc(F)cc1 | 0
85 | CCC(=O)N1CCc2sc(C(=O)NC3CCN(Cc4ccccc4)CC3)cc2C1 | -5
86 | CCn1cc(NC(=O)CCn2ncc3c(Cl)cccc32)cn1 | -6
87 | Cc1ccc(CC(=O)N2C[C@H](c3ccccc3)C(c3ccc(Cl)cc3)=N2)cc1 | 6
88 | CNC(=O)[C@@H]1C[C@H](NCc2cc(OC)c(OC)c(OC)c2)CN1CC(c1ccccc1)c1ccccc1 | 63
89 | CC(C)(C)[C@H]1CCc2c(sc(NC(=O)C3(F)C(F)(F)C(F)(F)C(F)(F)C(F)(F)C3(F)F)c2C#N)C1 | 50
90 | Cc1cn([C@H]2C[C@@H](OC(=O)c3ccccc3)[C@@H](CO)O2)c(=O)[nH]c1=O | -6
91 | Cc1cc(C(=O)N[C@@H](C)c2nc(-c3cccnc3)cs2)cc(O)n1 | 53
92 | Cc1ccc(CNCCC2=CCCCC2)cc1 | -2
93 | COc1ccc(-c2c(C(F)(F)F)n[nH]c2-c2ccc(OCc3ccccc3F)cc2O)cc1 | 90
94 | O=C(Nc1cccc2cccnc12)c1cncc(Br)c1 | -12
95 | COc1cc(=O)c(C(=O)N2CCC(C(N)=O)CC2)nn1-c1ccc(F)c(F)c1 | 3
96 | O=C(CCc1ccccc1)N[C@@H](c1ccccc1)c1ccc2c3c(cccc13)CC2 | -12
97 | CN(CCOc1ccc(Cl)cc1Cl)[C@H]1CCS(=O)(=O)C1 | -7
